PMC4552634, “A New Set of Chemical Starting Points with Plasmodium falciparum Transmission-Blocking Potential for Antimalarial Drug Discovery” (PLoS ONE, 2015)
The whole screen tested about 13,000 compounds, of which about 3,200 (25%) showed an effect of 50% or more. The list shows a part of the results.

system: P. falciparum stage V gametocytes; parameters: BacTiter-Glo ATP luminescence viability of purified stage V gametocytes in 384-well plates, per cent inhibition versus DMSO; details: 48 h, 5 µM; inhibitor

Structure (SMILES) | % Inhibition [%]
O=C(/C=C/c1ccc(Cl)c(Cl)c1)NC1CCC(CN2CCC(c3c[nH]c4ccccc34)C(O)C2)CC1 (stereo not drawn) [TCMDC-139645] | -15.82
COCCNCc1cccc(-c2ccc(CNC3CCN(Cc4ccccc4)CC3)cc2)c1 [TCMDC-140489] | 85.27
COc1ccc2c(c1)nc(CN=C(N)N)n2Cc1ccc(Cl)cc1 [TCMDC-142042] | 28.73
CN1CCC(N(Cc2ccc(-c3ccc(C(F)(F)F)cc3)cc2)C(=O)Cn2cc(Cc3cnn(C)c3)c(=O)nc2SCc2cccc(F)c2F)CC1 [TCMDC-141337] | 106.7
O=[N+]([O-])c1cccc(NC(=S)N2CCCN(Cc3ccc(Cl)cc3Cl)CC2)c1 [TCMDC-141017] | 68.72
N=C(N)c1ccc(NN=Cc2ccc(Oc3ccc(C(=N)N)cc3)cc2)cc1 [TCMDC-137493] | 43.38
c1ccc2c(CNCCCN3CCN(CCCNCc4c5ccccc5cc5ccccc45)CC3)c3ccccc3cc2c1 [TCMDC-137909] | 115.6
CC(Oc1ccc(Cl)cc1)C(=O)Nc1cc(C(F)(F)F)ccc1N1CCOCC1 (stereo not shown) [TCMDC-125311] | 3.686
Cc1cc(C(=O)Nc2ccc(-c3nc4ccccc4[nH]3)cc2)ccc1[N+](=O)[O-] [TCMDC-123604] | 62.44
O=C(Nc1cccc(Cl)c1N1CCOCC1)C(Cl)(Cl)Cl [TCMDC-124993] | 8.6
Cc1cc(Cl)ccc1OC(C)C(=O)N1CCc2ccccc21 (stereo not drawn) [TCMDC-123620] | -14.46
O=C(NCC1CCC(C(=O)O)CC1)c1ccc(/C=C/C(=O)N2CCc3ccccc3C2c2ccc3c(c2)OCO3)cc1 (stereo not shown) [TCMDC-138267] | -9.047
N#Cc1ccc(CN2CCC(Oc3ccc(NC(=O)c4cccs4)cc3)CC2)cc1 [TCMDC-133953] | 32.19
CC(C)(C)OC(=O)N[C@@H](CS(=O)(=O)CCN=C(N)COCc1ccccc1)C(=O)OC(C)(C)C [TCMDC-138107] | 24.21
CCC(C)(C)c1ccc2nc(N)nc(N)c2c1C [TCMDC-137829] | -16.15
CCCN(CCC)C(=O)c1cc(C(=O)N[C@@H](Cc2ccccc2)[C@H](O)CNCc2cccc(OC)c2)cc(N2CCCCS2(=O)=O)c1 [TCMDC-138893] | -16.98
CC(C)c1cc2c(ccc3nc(N)nc(N)c32)[nH]1 [TCMDC-137847] | 19.02
CCN(CC)CCN(Cc1ccc(-c2ccc(C(F)(F)F)cc2)cc1)C(=O)Cn1c(CCc2ccc(F)c(F)c2F)nc(=O)c2cccnc21 [TCMDC-141002] | 20.31
CCCCCCNC(=O)C1Cc2c([nH]c3ccc(F)cc23)C2(CCN(Cc3ccccc3)CC2)N1 (stereo not shown) [TCMDC-141303] | 21.59
Cc1cc(-c2cccc3c(C(=O)N4CCc5cc6nccc(N7CCN8CCC[C@H]8C7)c6cc54)cccc23)cc(C)n1 [TCMDC-139793] | 31.07

Structure (SMILES) | % Inhibition [%]
COc1ccc(C2C(C(=O)Nc3ccc(C)cc3Br)c3ccccc3C(=O)N2C)cc1 (stereo not drawn) [TCMDC-123597] | -11.57
CCOC(=O)c1ccc(N2CCN(CCCNC(=O)/C(=C/C=C/c3cc4cc(Cl)c(Cl)cc4[nH]3)OC)CC2)cc1 [TCMDC-139306] | -53.61
Clc1cc(Nc2ccnc3ccc(Br)cc23)ccc1Oc1ccc2ccccc2c1Cl [TCMDC-124239] | 37.87
Cc1ccc(C(=O)NC2C(=O)NC2c2ccccc2)c(C)c1 (stereo not shown) [TCMDC-131386] | 4.246
O=C(CCc1ccccc1)N[C@H](Cc1c[nH]c2ccccc12)C(=O)N1CCC(NCc2ccc3c(c2)Cc2ccccc2-3)CC1 [TCMDC-135353] | 27.37
CC1CCCCN1S(=O)(=O)c1ccc(NC(=O)c2cc(-c3ccccc3O)n[nH]2)cc1 (stereo not shown) [TCMDC-125855] | -44.79
CCOC(=O)c1ccc(-c2cnoc2-c2cc(CC)c(OC)cc2O)o1 [TCMDC-124201] | -15.35
Cc1ccc(-c2nc3ccc(C(=O)NC4CCN(Cc5ccccc5)CC4)cc3[nH]2)cc1 [TCMDC-133073] | 5.058
O=C(CNCC1CCCCC1)Nc1cc(C(F)(F)F)ccc1Cl [TCMDC-124505] | 6.087
Cc1cc2cc(-c3ccc(CN)cc3)ccc2nc1N [TCMDC-137774] | 101.7
Clc1nc(Cl)c2c(ccn2Cc2ccccc2)n1 [TCMDC-137801] | 10.13
CN(C)Cc1cccc(-c2ccc(NC(=O)c3ccc4c(=O)n(Cc5cnn(C)c5)cnc4c3)cc2)c1 [TCMDC-132370] | -68.25
C#CCOc1ccc(N2C(N)=NC(N)=NC2(C)C)cc1 [TCMDC-137471] | 11.38
O=C(NC1CC1)c1cnc(N2CCC(Cc3ccccc3)CC2)c(Cl)c1 [TCMDC-134606] | 6.713
Cc1nc(N)nc(N)c1-c1ccc(Cl)c(Cl)c1 [TCMDC-123931] | 6.997
O=C(O)C(F)(F)F.c1cc(-c2ccc(CNCCCn3ccnc3)cc2)cc(-c2nc3ccccc3[nH]2)c1 [TCMDC-132541] | 99.24
CC(C)Cn1c(Sc2ccc(C#N)c([N+](=O)[O-])c2)nnc1-c1cccc(Cl)c1 [TCMDC-135580] | 40.84
CN1CCCc2ccc(NC(=O)c3ccc(-c4cc(C(F)(F)F)nn4C)s3)cc2C1 [TCMDC-133945] | -15.63
Fc1ccc2nc(-c3cccc(-c4ccc(CNCc5ccccc5)cc4)c3)[nH]c2c1 [TCMDC-132702] | -56.98
CN(C)CCc1coc2ccc(C(=O)Nc3ccc(-c4ccc(O)cc4)cc3)cc12 [TCMDC-132005] | -54.25
